Source: PubChem BioAssay (NCI)
About 83,000 compounds went through this panel and 20% of them were active in at least one assay; those are over-represented in the sample as a whole.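 Testing used 96-well plates and a 48-hour single-concentration exposure. Example: -40 means 40% of the starting cells died.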 Calls of active or inactive are those of the source. How the source made its calls: active means growth percent below 10; inactive means the rest.

Each molecule was assayed on HL-60(TB) leukemia (assay: NCI-60 one-dose screen, 48 h (100 = growth as untreated, 0 = no growth, -100 = all killed)). Conditions: 10 µM unless noted.

SMILES	growth
COc1cc(/C=C/C(=O)c2ccc(C)cc2)ccc1Oc1nc(NCCO)nc(N2CCOCC2)n1	-26.7% (active)
COc1ccc(NC2=C(Cl)C(=O)c3nc(C)ccc3C2=O)cc1OC	9.95% (active)
Cc1cccc2sc(/N=C(\N)C(Cl)(Cl)Cl)nc12	103% (inactive)
c1ccc2c(NCCCN3CCOCC3)c3oc4ccccc4c3nc2c1	-21.5% (active)
O=C1c2c(c3c4cc(O)ccc4oc3c3[nH]c4ccccc4c23)C(=O)N1O	9.22% (active)
Cc1cc2nc3c4cc(C#N)ccc4n(CCN(C)C)c3nc2cc1C	-35.7% (active)
Nc1nc(Nc2ccccc2SSc2ccccc2Nc2nc(N)nc(-c3ccccc3)n2)nc(-c2ccccc2)n1	62.1% (inactive)
CCCCCc1ccc(S(=O)(=O)Nc2cccc(-c3csc(NC(=O)CN4CCN(CCO)CC4)n3)c2)cc1	66.3% (inactive)
CN1CCN(c2ccc(C(=O)/C=C/c3ccc(Cl)c(C(F)(F)F)c3)cc2)CC1	-22.6% (active)
CCc1cccc2c3c(sc12)C(c1ccc(Cl)cc1)C(C#N)=C(/N=C/c1ccc(Cl)cc1)O3 (stereo not given)	-6.78% (active)
Nc1nc(N)c2c(n1)NC(c1ccc(Cl)cc1)CC(c1ccc(Nc3nc(NCCO)nc(N4CCOCC4)n3)cc1)=N2 (stereo not given)	27% (inactive)
CCOC(=O)c1c(Nc2ccccc2)nn2c(-c3ccccc3)ccnc12	80.7% (inactive)
O=C(/C=C/Nc1ccc(S(=O)(=O)Nc2ncccn2)cc1)c1ccc(N=Cc2c(O)[nH]c3ccccc23)cc1	99.6% (inactive)
CCOC(=O)c1nn(-c2ccccc2)c(=O)c2c(N)c(C#N)c(-c3cccs3)cc12	113% (inactive)
COc1cc2oc(-c3cccc(NC(=O)c4cc(NC(=O)[C@H](C)NC(=O)OC(C)(C)C)ccc4C)c3)cc(=O)c2c(OC)c1OC	62.6% (inactive)
COc1ccc(/C=N/Nc2nc(N/N=C/c3ccc(OC)cc3O)nc(N3CCOCC3)n2)c(O)c1	30.9% (inactive)
C=C(C)[C@@H]1CC[C@]2(C(=O)NCCCN(CCC#N)CCC#N)CC[C@]3(C)[C@H](CC[C@@H]4[C@@]5(C)CCC(=O)C(C)(C)[C@@H]5CC[C@]43C)[C@@H]12	96.3% (inactive)
NC(=O)c1cccc(C#CCNC[C@H]2C[C@@H](n3ccc4c(Cl)ncnc43)[C@H](O)[C@@H]2O)c1	102% (inactive)
CCCC(=O)NC(c1cccnc1)c1ccc2c(C)ccnc2c1O (stereo not given)	6.67% (active)
COc1ccc(C2CC(c3ccc(Nc4nc(NCCO)nc(Nc5ccc(Cl)cc5)n4)cc3)=Nc3c(N)nc(N)nc3N2)cc1 (stereo not given)	36.6% (inactive)

SMILES	growth
O=C(O)c1cn(C2CC2)c2cc(N3CCN(C(=O)CN4C(=O)CSC4=O)CC3)c(F)cc2c1=O	135% (inactive)
C#CCOc1ccc(/C=N/Nc2nc(-c3cc4cc(Br)cc(Br)c4oc3=O)cs2)cc1	85.9% (inactive)
CSc1ccc(/C(=N/N=C(N)N)c2ccccc2)cc1	-17.1% (active)
O=C(c1ccc(O)cc1)[C@@H]1CN[C@@]2(C(=O)Nc3ccccc32)[C@H]1c1ccc(F)cc1	95.4% (inactive)
COc1cc2oc(-c3cccc(NC(=O)c4cc(NC(=O)[C@H](C)N)ccc4Cl)c3)cc(=O)c2c(OC)c1OC	97.2% (inactive)
CCCCOc1ccc(S(=O)(=O)N2CCN(c3nccc(N4CCOCC4)n3)CC2)cc1	32.4% (inactive)
Cc1[nH]c(C(=O)Nc2ccccc2OCc2cccc(C(=O)N3CCC[C@@H](N)C3)c2)c(Cl)c1Cl	-67.7% (active)
O=C1[C@@H]2Cc3c([nH]c4ccccc34)[C@H](c3c(Cl)cccc3Cl)N2C(=O)CN1C1CCN(CC2CCCCC2)CC1	-25.1% (active)
COc1ccc(C(=O)/C=C/c2ccc(Oc3nc(NCCO)nc(N4CCOCC4)n3)c(OC)c2)cc1	15.5% (inactive)
O=C(CCCCCCN1CC(=O)N2[C@@H](c3cccs3)c3[nH]c4ccccc4c3C[C@H]2C1=O)NO	100% (inactive)
COc1c(N2CC3CCCNC3C2)c(F)cc2c(=O)c(C(=O)N/N=C/c3ccc(N(C)C)cc3)cn(C3CC3)c12 (stereo not given)	78.5% (inactive)
COc1ccc([C@H]2[C@H](O)C(=O)N2c2cc(OC)c(OC)c(OC)c2)cc1F	-13% (active)
Cc1ccc(-c2nnc3sc(C4=Cc5ccccc5OC=C4)nn23)cc1	85% (inactive)
O=C1C(c2ccccc2)=C(N2CCc3ccccc32)OC1(Cl)Cl	-14.6% (active)
O=C(Nc1ccc(Cl)cc1)Nc1nc2ccc([N+](=O)[O-])cc2s1	-51% (active)
C(=C(\C1=NCCN1)n1cnc2ccccc21)/c1ccc2ccccc2c1	50.5% (inactive)
CC(C)(C)c1ccc(C(=O)Nc2nc3ccc(O)cc3s2)cc1	24.8% (inactive)
CC1=CC(=O)CC(C)(C)[C@@]1(O)/C=C/C(C)=C\C(=O)O	-41.9% (active)
Cn1ccnc1C(=O)/C=C/c1ccc(NC(=O)Nc2ccccc2)cc1	-16.5% (active)
CCOC(=O)c1c(Nc2ccccc2)nn2c(-c3cccs3)ccnc12	74.9% (inactive)
